# In PubChem BioAssay AID2315 (National Center for Advancing Translational Sciences (NCATS), 2010):
# Out of some 290,000 compounds screened, about 27,000 (9.3%) were called active. The list comes from a sample in which actives are over-represented; it also holds similar structures and randomly drawn compounds. A number with no mark means an inactive call. Rule as the data show it: active = inhibition mostly above about 28% (no sharp cut-off); inactive = mostly below about 43%.
# Assay: A qHTS for Small Molecule Inhibitors of Shiga Toxin; also: 0% is about no effect
# Conditions: Vero cells, Shiga toxin protein synthesis inhibition reporter; at 38.7 µM, active compounds read high
row,Compound,inhibition
1,CS(=O)(=O)N1CCN(CC(=O)NC2CCCC2)CC1,-2.76%
2,C/C(=C\c1ccccc1)C1NC(=O)c2c(sc3c2CCCC3)N1 (stereo unspecified),34.2%
3,COc1ccc2cc(C(=O)O)n(CC(=O)c3ccccc3)c2c1,-10.5%
4,O=C(c1cnn(-c2ccc(Cl)cc2)c1)c1ccccc1O,59.4% (active)
5,CC(C)(C)c1ccc(/C=C/C(=O)NCCCn2ccnc2)cc1,-13.7%
6,COc1ccccc1-n1cnc2cc(NS(=O)(=O)c3ccccc3)ccc21,60.3% (active)
7,Cc1ccc(COc2ccc(/C=N/NC(=O)CN3CCCCC3)cc2)cc1,87.5% (active)
8,CCOc1ccc(N(CC)S(=O)(=O)c2cccc3nsnc23)cc1,-2.2%
9,Cc1nn(-c2ccccc2)c2c1c(C)c(CCC(=O)NCC1CCCO1)c(=O)n2C (stereo unspecified),-2.28%
10,COc1ccc(CNC(=O)CN(Cc2ccccc2Cl)C(=O)c2csnn2)cc1,-3.03%
11,Cc1nnc(NC(=O)/C=C/c2ccco2)s1,45.9% (active)
12,CCSc1ncc(Cl)c(C(=O)Nc2cc(C)ccc2C)n1,-1.29%
13,CC(=O)Nc1cccc(Nc2nc(-c3cccs3)nc3ccccc23)c1,27.4%
14,O=C(Cc1c(F)cccc1Cl)N1CCN(C(=O)c2ccco2)CC1,-5.75%
15,CCOC(=O)C1(Cc2ccccc2C(F)(F)F)CCN(C(=O)c2cc(C)n(C)n2)CC1,109% (active)
16,Cc1ccc(/C=N/NC(=O)c2cc3ccccc3cc2O)o1,51.6% (active)
17,Cc1ccc(OCC(=O)Nc2ccc3oc(=O)ccc3c2)cc1C,-5.7%
18,CCCOC(=O)Nc1ccccc1C(N)=O,-12.3%
19,O=C(Oc1ccc(C(=S)N2CCOCC2)cc1)c1ccc(F)cc1,-4.36%
20,COc1cc(C(=O)N2CCN(C)CC2)cc(OC)c1OC,-8.49%
21,C=CCn1c(-c2sc(-c3ccccc3)nc2C)n[nH]c1=S,24.9%
22,CC(C)[C@H](NC(=O)N1c2ccccc2NC(=O)[C@@H]1C(C)C)C(=O)N[C@H](C(=O)O)c1ccccc1,3.44%
23,O=C(O)CC/C(=N\NC(=O)c1ccc(F)cc1)c1ccc(Br)cc1,57.9% (active)
24,Cc1cccnc1NC(=O)c1cccc(S(=O)(=O)N2CCN(c3ccc(F)cc3)CC2)c1,-9.4%

row,Compound,inhibition
1,NC(=O)c1cc(S(=O)(=O)NCCCc2ccco2)cs1,19.4%
2,COC(=O)[C@@H]1CCCN1C(=O)c1cc(COc2cccc3cccnc23)on1,18.1%
3,Brc1ccc(CSc2ccc(-c3ccco3)nn2)cc1,99.8% (active)
4,Cc1ccc2c(c1)N(CC(=O)N1CCC(O)CC1)C(=O)CO2,1.8%
5,C/C(N)=C(/C#N)C(=O)COC(=O)c1cc(-c2cccc(Br)c2)nc2ccccc12,5.3%
6,Cc1nn(C)c(C)c1C(C)NC(=O)c1ccc(OC2CCN(Cc3ccccn3)CC2)cc1 (stereo unspecified),8.35%
7,Cc1ccc(O)c(/C=N/NC(=O)COc2ccc3c(C)cc(=O)oc3c2)c1,4.79%
8,CCc1cccc(C)c1NS(=O)(=O)c1cc(Br)cnc1N,-8.52%
9,O=C(O)CCC(=O)N(Cc1ccccc1)Cc1ccccc1,-10.9%
10,CC(C)C(=O)Nc1c2c(nn1-c1ccccc1)CSC2,-0.685%
11,Cc1ccccc1NC(=O)C1CCN(C(=O)NC2CCCCC2)CC1,-5.42%
12,CC(=O)N(C)c1ccc(NC(=O)C(F)(F)F)cc1,13.5%
13,O=C(CN1C(=O)c2ccccc2S1(=O)=O)NC1CCCCC1,-0.163%
14,Cc1nnc2sc(-c3ccco3)nn12,-4.02%
15,CC(=O)Nc1ccc(S(=O)(=O)Nc2nccc(/C=C/c3ccccc3F)n2)cc1,21.8%
16,CN(Cc1ccccc1)C(=O)c1ccc(NC2=NC3CS(=O)(=O)CC3S2)cc1 (stereo unspecified),-3%
17,O=C(Nc1cccc2cccnc12)c1cccc(N2C(=O)CCC2=O)c1,30.9%
18,O=C(CCc1ccccc1F)N1CCN(c2ccccc2)CC1,-0.211%
19,Cc1ccc(CC(=O)Nc2cccc(C#N)c2)cc1,25.6%
20,Cc1cccc(N2C(=O)SC(SC(=Nc3ccccc3)Nc3ccccc3)C2=O)c1 (stereo unspecified),83.9% (active)
21,COCCOC1CCN(C(=O)c2ccc(OC)c(OC3CCN(C(C)C)CC3)c2)CC1,3.86%
22,Cc1ccc(Nc2nc(-c3ccc(O)cc3O)cs2)nc1,67.2% (active)
23,Cc1c(C(N)=O)sc2ncn(CCOc3ccccc3)c(=O)c12,59.8%
24,CCN(CC)S(=O)(=O)c1ccc(N2CCOCC2)c(NC(=O)C2CSC3(C)CCC(=O)N23)c1 (stereo unspecified),-6.24%

row,Compound,inhibition
1,CC(=C/c1ccccc1)/C=N/NC(=O)c1cc(C)oc1C,0%
2,O=C(CN(C(=O)c1csnn1)c1ccc(Br)cc1)NC1CCCC1,-6.01%
3,COC(=O)c1ccc(CSc2nncn2C)cc1,177% (active)
4,CCc1ccc(S(=O)(=O)N/N=C\c2ccc([N+](=O)[O-])o2)cc1,9.6%
5,CN(C(=O)c1ccccn1)c1nnc(-c2ccccn2)s1,115% (active)
6,COC(=O)c1cc2c(N)c(C(=O)c3ccc(Cl)cc3)sc2nc1C(OC)OC,-1.42%
7,O=C(Nc1ccc(CSc2ccccc2)cc1)c1ccc(CN2CCOCC2)cc1,7.03%
8,CCn1c(=O)c(=O)[nH]c2c(=O)oc3ccc(S(=O)(=O)Nc4ccc(OC)cc4)cc3c21,-7.69%
9,O=C(CCc1ccccc1)Nc1ncc([N+](=O)[O-])s1,85.8% (active)
10,CC(Cc1cccs1)NC(=O)c1cccc(Cl)c1 (stereo unspecified),62% (active)
11,NC(=O)c1nsc(C(=O)N(CCCN2CCOCC2)C(C(=O)NC2CCCCC2)c2ccc(Cl)cc2)c1N (stereo unspecified),-2.14%
12,Clc1ccc(Cc2nnc(-c3cccs3)o2)cc1,12.1%
13,O=C(NCC1CCCO1)c1cc(-c2ccccc2)nc2ccccc12 (stereo unspecified),15%
14,Cc1cccc(N2CCN(C(C)C(=O)N3CCc4ccccc43)CC2)c1C (stereo unspecified),12.5%
15,COc1ccc2[nH]c(C(=O)Nc3ccccc3Cl)cc2c1,46.8% (active)
16,Cc1cccc(NC(=O)c2ccc(OCC(=O)NCc3ccccc3)cc2)c1C,-9.42%
17,C/C(=N\NC(=O)c1ccccc1C)c1ccc(N2CCOCC2)cc1,40.6%
18,O=C(COc1ccc(Cl)cc1)NCCS(=O)(=O)N1CCN(c2ccc(F)cc2)CC1,29%
19,Cc1ccc(C(=O)Nc2nc(N)n(-c3ccccc3)n2)cc1,38.4% (active)
20,CC(NC(=O)COC(=O)c1ccc2c(c1)OCO2)c1ccccc1 (stereo unspecified),17.4%
21,Cc1ccn2c(=O)c(C(=O)NCCC3=CCCCC3)c(O)nc2c1,0.166%
22,COc1ccccc1OCC(O)CN1CCOCC1 (stereo unspecified),-3.66%
23,COc1ccc(N2CCN(C(=O)CSc3nc4cc(OC)c(OC)cc4cc3C#N)CC2)cc1,18.6%
24,Cc1ccc(C(=O)NC2CCN(C(=O)Nc3ccccc3Cl)CC2)cc1,-5.62%

row,Compound,inhibition
1,Cn1c(=O)c2c(SCC(=O)NCC3CCCO3)nc(CC(C)(C)C)nc2n(C)c1=O (stereo unspecified),-7.65%
2,Cc1[nH]c(C)c(S(=O)(=O)N2CCC(C)CC2)c1C(=O)N1CCCC1,-4.27%
3,CCC(NC(=O)C1CCCC1)c1ccc(C)cc1 (stereo unspecified),-3.88%
4,CC(C)CCN(C(=O)c1csnn1)C(C(=O)NC1CCCC1)c1ccccc1 (stereo unspecified),-3.8%
5,Cc1ccc(NC(=O)CSc2nn3c(=O)c(C)nnc3s2)cc1Cl,7.47%
6,O=C(c1ccc(-c2ccccc2)cc1)C1CCCN(C(=O)c2cncs2)C1 (stereo unspecified),16.3%
7,CCOc1ccccc1-c1nc(CN2CCC(C(=O)N3CCOCC3)CC2)c(C)o1,-7.77%
8,N#Cc1ccc(N2Cc3ccccc3/C2=N/C(=O)Nc2ccc(Cl)cc2)cc1,24.7%
9,S=C(c1ccccc1)N1CCCC1,-8.23%
10,COc1ccc(C(=O)N2CCCCC2C(=O)Nc2ccc(-n3nc(C)cc3C)cc2)o1 (stereo unspecified),-7.96%
11,N/C(=N\OC(=O)Cc1ccccc1[N+](=O)[O-])c1ccc(Br)cc1,49%
12,CN(C)S(=O)(=O)c1ccc2oc(SCC(=O)Nc3ccccc3F)nc2c1,113% (active)
13,O=c1[nH]c2cccnc2n1-c1ccc([N+](=O)[O-])cc1,6.32%
14,COc1ccc(-c2csc(Cc3nc(O)cs3)n2)cc1,94.8% (active)
15,O=C(NCC1CCC(C(=O)O)CC1)OCc1ccccc1 (stereo unspecified),-15.3%
16,Cc1ccc(C(=O)NNc2ncnc3ccccc23)cc1,76.1% (active)
17,C=CCNC(=S)/N=c1/ccccn1Cc1ccccc1,2.67%
18,CN(C(=O)CSc1nnnn1-c1ccccc1)C1CCCCC1,31.7%
19,CCn1c(CNC(=O)c2cc(OC)c(OC)c(OC)c2)cc2cc(C)ccc21,2.16%
20,O=C(c1cccs1)N(C(=O)c1cccs1)c1ccccn1,39.7%
21,O=C(Nc1cccnc1Cl)c1cc(-c2ccccc2O)on1,73.1% (active)
22,CCc1cccc(C)c1N1C(=O)CN(Cc2ccccc2)C1=S,-3.04%
23,CC(NC(=O)C(=O)Nc1nccs1)c1ccccc1 (stereo unspecified),-4.59%
24,COCCN1CCn2c(nc3cc(NS(C)(=O)=O)ccc32)C1,-2.98%
